Among the data in PubChem BioAssay (NCI) are growth values, retold here.

The panel holds about 83,000 compounds, 20% with a hit somewhere; the sample as a whole holds those more often.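 Assay: single dose, 48 h. Readout: percent growth (0 = no net growth; negative = cell death). Active: <10.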 Unmarked numbers belong to inactive results. The source made the active and inactive calls.

Common to all, as to assay: NCI-60 one-dose screen, 48 h (100 = growth as untreated, 0 = no growth, -100 = all killed)
Holding throughout (conditions): 10 µM

Test [1] has as its system RPMI-8226 leukemia.
For test [2], the system named is OVCAR-8 ovarian.
Test [3] relates to OVCAR-5 ovarian.
In test [4] the test system is OVCAR-4 ovarian.
Test [5] has as its system SK-OV-3 ovarian.
The subject of test [6] is IGROV1 ovarian.
For test [7], the system named is OVCAR-3 ovarian.
The test system of test [8] is HS 578T breast.
In test [9] the test system is NCI/ADR-RES ovarian.
Test [10] deals with T-47D breast.

Consider `CN(C)CCS(=O)(=O)CCN(C)C`, for which the growth in test [1] was 108%; in [2] it was 99.5%; in [3], 105%; in test [4], 120%; in test [5], 98.8%; in test [6] it was 119%. The growth in [7] was 110%; in test [8], 98.9%; in test [9], 105%; in [10] it was 111%.
Turning to `N#Cc1cccc(OCc2nc(N)nc(N)c2-c2ccc(Cl)c(Cl)c2)c1`, the growth in [1] was 60.1%; in test [2], 19.3%; in test [3], 35.6%; in test [4], 88.3%; in test [5], 39%; in test [6], 17.8%. Further, the growth was 38.5% in [7], 49.7% in [8], 34.1% in test [9] and 71.5% in [10].
Turning to `CCCCCCNC(=O)Oc1ccc(/C(=C(/CC)Cc2ccccc2)c2ccc(OCCN3CCCCC3)cc2)cc1`, the growth in test [1] was 68.2%; in test [2], 81.6%; in [3], 94%; in [4], 69.9%; in [5] it was 86.3%; in test [6], 91.1%. Moreover, the growth in test [7] is 87.8%; in test [8], 83.5%; in test [9], 81.8%; in [10], 51.3%.
Consider `CC(C)(C)c1cc(Br)cc(C(C)(C)C)c1O`, for which the growth in test [1] was 93.9%; in [2], 103%; in [3] it was 111%; in test [4], 112%; in [5], 101%; in test [6], 115%. For the same compound, the growth in [7] was 108%; in [8], 120%; in test [9], 107%; in [10], 99.8%.
Take `N=C(N)c1ccc(-c2ccc(-c3ccccc3)o2)nc1`: the growth is 38.6% in test [1]; 92.6% in test [2]; 85% in test [3]; 75.3% in test [4]; 100% in [5]; 95.7% in test [6]. Besides, the growth is 106% in [7], 131% in [8], 100% in [9] and 81.5% in test [10].
For `COc1ccc(-c2cc(/C=C3\C(=O)Nc4ccc(OC)cc43)[nH]n2)cc1`, the growth is 20.6% in test [1]; 48.8% in test [2]; 82.5% in test [3]; 79.8% in test [4]; 33.6% in test [5]; 31.8% in [6]. The growth in test [7] was 2.64% (active); in test [8], 14%; in test [9], 21.7%; in [10] it was 47.3%.
Take `Cc1cccc2c1O/C(=C\c1ccc([N+](=O)[O-])o1)C2=O`: the growth in test [1] is -34.7% (active); in test [2], -7.67% (active); in test [3], -20.8% (active); in test [4], -82.4% (active); in test [5], 45.1%; in test [6], -34.7% (active). Further, the growth is -85.7% (active) in test [7], -23.2% (active) in test [8], 10.5% in test [9] and -26% (active) in [10].
For the compound `CC1CC(=O)OC(C)C1` (stereo not given), the growth in [1] was 104%; in [2], 104%; in test [3], 105%; in test [4] it was 97.6%; in test [5], 101%; in [6] it was 107%. For the same compound, the growth in [7] is 116%; in test [8] it was 112%; in [9] it was 112%; in test [10], 107%.
Regarding `O=S(=O)(Nc1ccccn1)c1ccc(N=Nc2ccc(O)c3ncccc23)cc1`, the growth in test [1] was -15.1% (active); in test [2] it was 1.26% (active); in test [3], 22.4%; in [4], 8.85% (active); in test [5], -7.21% (active); in test [6] it was -1.59% (active). The growth in test [7] was 14.4%; in test [8] it was 13.5%; in test [9] it was 14.1%; in [10] it was -6.2% (active).
Turning to `COc1cc(NC(=O)CCSc2nc3ccc(C)cc3c(=O)n2Cc2ccccc2)cc(OC)c1OC`, the growth in test [1] is 83.8%; in test [2] it was 29.9%; in test [3], 94.2%; in [4], -32.1% (active); in [5], 30.2%; in test [6], 110%. For the same compound, the growth is 67.9% in [7], 6.72% (active) in test [8], 83.8% in [9] and 65.6% in test [10].
As for `Clc1ccc(Sc2nc(NC3CC3)nc(Sc3ccc(Cl)cc3)n2)cc1`, the growth in [1] is 62%; in test [2], 87.4%; in test [3], 92.9%; in test [4], 66.3%; in [5], 72.8%; in [6], 64.7%. Moreover, the growth in test [7] is 85.8%; in [8], 96.1%; in [9], 78.3%; in [10], 65%.
For the compound `O=C1/C(=C\c2ccc(F)cc2)CN(C(=O)c2ccccc2F)C/C1=C\c1ccc(F)cc1`, the growth in test [1] is -35.8% (active); in [2] it was 1.61% (active); in test [3] it was 21.6%; in test [4] it was -5.48% (active); in test [5], 11.1%; in [6] it was -38.4% (active). For the same compound, the growth in [7] was -29.8% (active); in [8], 11.8%; in [9], 11.5%; in test [10] it was 40.1%.
Regarding `O=C1Nc2ccc(Cl)cc2/C1=C\c1c(-c2ccc(Cl)cc2)nc2sc(C3CC3)nn12`, the growth is 69.5% in test [1]; 26.5% in test [2]; 77.8% in test [3]; 9.28% (active) in test [4]; 39.2% in [5]; 71.5% in [6]. Moreover, the growth in test [7] is 63.9%; in [8], 7.42% (active); in test [9], 45%; in test [10], 50.7%.
